Measurements from the supplement of paper PMC11732987, “Enantioselective OTUD7B fragment discovery through chemoproteomics screening and high-throughput optimisation” (Communications Chemistry, 2025).

Legend:
Test in all cases: log2 ratio of Biotin-Ahx-Ub-VS probe labelling (fragment/DMSO); higher = less target engagement (more negative = stronger competition), active = hit call of the paper (q ≤ 0.05, log2 ratio ≤ -1)
Details in all cases: compound concentration: 200 uM; treatment time: 3 h
ALG13 = molecular target: T1, ALG13 (UniProt Q9NP73)
T1 sequence (whole entry): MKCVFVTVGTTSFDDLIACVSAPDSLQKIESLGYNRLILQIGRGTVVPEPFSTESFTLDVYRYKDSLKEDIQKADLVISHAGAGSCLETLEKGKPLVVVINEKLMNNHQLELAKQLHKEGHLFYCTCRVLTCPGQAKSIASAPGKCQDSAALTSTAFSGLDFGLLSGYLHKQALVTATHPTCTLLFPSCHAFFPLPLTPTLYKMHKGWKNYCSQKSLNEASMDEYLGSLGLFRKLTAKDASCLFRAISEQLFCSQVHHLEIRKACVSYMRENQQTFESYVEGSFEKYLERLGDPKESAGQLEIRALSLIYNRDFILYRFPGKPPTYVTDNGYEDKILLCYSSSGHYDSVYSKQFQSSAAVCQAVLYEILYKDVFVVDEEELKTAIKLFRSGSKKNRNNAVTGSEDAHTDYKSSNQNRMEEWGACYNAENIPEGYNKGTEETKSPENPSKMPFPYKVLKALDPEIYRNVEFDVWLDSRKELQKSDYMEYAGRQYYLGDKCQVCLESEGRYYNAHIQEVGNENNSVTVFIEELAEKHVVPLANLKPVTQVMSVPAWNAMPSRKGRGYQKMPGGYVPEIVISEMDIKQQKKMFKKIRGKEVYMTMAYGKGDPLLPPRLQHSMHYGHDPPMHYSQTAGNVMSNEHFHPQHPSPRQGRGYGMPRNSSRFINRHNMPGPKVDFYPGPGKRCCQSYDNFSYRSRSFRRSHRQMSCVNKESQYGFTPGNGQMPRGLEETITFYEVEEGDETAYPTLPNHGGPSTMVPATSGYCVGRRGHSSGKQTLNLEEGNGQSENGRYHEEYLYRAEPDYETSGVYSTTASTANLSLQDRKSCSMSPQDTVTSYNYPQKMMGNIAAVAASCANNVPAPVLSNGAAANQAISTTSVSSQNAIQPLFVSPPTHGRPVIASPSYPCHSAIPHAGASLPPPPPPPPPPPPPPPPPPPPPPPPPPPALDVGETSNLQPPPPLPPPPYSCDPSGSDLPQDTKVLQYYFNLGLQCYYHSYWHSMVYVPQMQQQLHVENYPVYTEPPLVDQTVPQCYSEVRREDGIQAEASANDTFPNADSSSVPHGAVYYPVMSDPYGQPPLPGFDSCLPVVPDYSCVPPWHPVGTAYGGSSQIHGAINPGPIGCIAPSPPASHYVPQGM
In short: (§1)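 HEK293T lysate (495 µg per sample, in Tris/CHAPS/IGEPAL buffer with protease inhibitors) was treated in triplicate with fragment at 200 µM or with DMSO for 3 h. It was then treated with Biotin-Ahx-Ub-VS (0.5 µM final) for 1 h. Labelled DUBs were NeutrAvidin-enriched, digested with LysC and trypsin, and run by diaPASEF LC-MS/MS. Spectronaut label-free quantities were global-median-normalised. Values are average log2 ratios fragment/DMSO by unpaired t-test, using proteins with ≥2 unique peptides.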

ATXN3 = ATXN3 (UniProt P54252)
In short: as §1

BAP1 = molecular target: T2, BAP1 (UniProt Q92560)
T2 sequence (whole entry): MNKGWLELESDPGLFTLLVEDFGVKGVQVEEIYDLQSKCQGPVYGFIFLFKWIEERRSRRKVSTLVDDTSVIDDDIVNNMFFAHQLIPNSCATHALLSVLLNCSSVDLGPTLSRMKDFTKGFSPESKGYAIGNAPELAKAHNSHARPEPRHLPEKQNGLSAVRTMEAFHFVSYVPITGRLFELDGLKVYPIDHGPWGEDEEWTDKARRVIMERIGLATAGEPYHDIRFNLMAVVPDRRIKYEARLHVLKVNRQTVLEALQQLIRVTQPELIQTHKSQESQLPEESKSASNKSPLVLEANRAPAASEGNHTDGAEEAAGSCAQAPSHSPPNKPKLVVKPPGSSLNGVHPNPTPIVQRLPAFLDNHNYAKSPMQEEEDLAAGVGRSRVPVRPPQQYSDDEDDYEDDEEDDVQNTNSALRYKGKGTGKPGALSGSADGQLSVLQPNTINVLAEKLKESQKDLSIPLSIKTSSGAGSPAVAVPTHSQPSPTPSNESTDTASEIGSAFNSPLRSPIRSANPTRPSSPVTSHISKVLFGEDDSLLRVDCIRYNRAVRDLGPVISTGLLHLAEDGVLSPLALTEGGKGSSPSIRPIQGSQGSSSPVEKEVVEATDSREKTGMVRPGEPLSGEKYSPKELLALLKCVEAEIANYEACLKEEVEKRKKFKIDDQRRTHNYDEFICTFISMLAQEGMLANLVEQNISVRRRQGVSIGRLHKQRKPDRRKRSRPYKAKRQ
In short: as §1

EIF3F = EIF3F (UniProt O00303)
In short: as §1

EIF3H = EIF3H (UniProt O15372)
In short: as §1

FAM105A = molecular target: T3, FAM105A (UniProt Q9NUU6)
T3 sequence (whole entry): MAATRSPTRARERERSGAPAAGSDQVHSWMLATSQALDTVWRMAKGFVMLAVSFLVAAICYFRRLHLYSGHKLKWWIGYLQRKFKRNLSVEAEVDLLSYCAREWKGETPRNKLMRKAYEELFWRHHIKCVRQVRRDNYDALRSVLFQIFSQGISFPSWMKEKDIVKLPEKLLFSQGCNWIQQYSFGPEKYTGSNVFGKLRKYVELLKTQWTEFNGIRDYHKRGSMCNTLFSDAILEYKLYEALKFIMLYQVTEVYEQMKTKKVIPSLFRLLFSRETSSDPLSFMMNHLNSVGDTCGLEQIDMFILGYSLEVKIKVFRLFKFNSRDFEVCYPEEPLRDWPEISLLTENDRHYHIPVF
In short: as §1

OTUB1 = OTUB1 (UniProt Q96FW1)
In short: as §1

OTUD4 = molecular target: T4, OTUD4 (UniProt Q01804)
T4 sequence (whole entry): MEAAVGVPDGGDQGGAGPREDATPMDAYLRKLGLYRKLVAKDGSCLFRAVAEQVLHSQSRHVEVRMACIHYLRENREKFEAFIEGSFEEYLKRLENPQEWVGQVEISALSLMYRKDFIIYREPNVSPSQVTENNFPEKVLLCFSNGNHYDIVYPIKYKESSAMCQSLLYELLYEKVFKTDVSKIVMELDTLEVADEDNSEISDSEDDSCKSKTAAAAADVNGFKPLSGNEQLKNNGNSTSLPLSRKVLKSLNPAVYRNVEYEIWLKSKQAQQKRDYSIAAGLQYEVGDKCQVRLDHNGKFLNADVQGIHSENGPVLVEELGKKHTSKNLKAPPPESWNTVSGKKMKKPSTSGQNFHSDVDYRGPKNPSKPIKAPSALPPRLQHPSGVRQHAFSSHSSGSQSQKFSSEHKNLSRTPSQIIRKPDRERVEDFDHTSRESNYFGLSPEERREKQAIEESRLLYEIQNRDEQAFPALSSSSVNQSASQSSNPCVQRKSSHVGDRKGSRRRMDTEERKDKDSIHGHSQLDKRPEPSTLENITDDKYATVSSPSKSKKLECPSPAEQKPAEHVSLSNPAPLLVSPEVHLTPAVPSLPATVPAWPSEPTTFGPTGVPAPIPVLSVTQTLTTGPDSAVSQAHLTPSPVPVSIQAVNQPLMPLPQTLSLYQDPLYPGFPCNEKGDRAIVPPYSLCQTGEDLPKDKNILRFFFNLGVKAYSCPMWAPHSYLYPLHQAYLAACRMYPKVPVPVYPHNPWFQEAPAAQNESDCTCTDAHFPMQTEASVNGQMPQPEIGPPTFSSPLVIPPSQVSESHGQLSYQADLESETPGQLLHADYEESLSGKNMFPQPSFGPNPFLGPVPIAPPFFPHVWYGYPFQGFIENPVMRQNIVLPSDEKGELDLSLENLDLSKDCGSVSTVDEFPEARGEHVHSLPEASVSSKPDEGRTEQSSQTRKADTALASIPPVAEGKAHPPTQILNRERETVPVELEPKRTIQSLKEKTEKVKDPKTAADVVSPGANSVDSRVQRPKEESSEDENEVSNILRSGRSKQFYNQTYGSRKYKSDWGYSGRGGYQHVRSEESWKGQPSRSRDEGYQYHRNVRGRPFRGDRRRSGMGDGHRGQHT
In short: as §1

OTUD5 = molecular target: T5, OTUD5 (UniProt Q96G74)
T5 sequence (whole entry): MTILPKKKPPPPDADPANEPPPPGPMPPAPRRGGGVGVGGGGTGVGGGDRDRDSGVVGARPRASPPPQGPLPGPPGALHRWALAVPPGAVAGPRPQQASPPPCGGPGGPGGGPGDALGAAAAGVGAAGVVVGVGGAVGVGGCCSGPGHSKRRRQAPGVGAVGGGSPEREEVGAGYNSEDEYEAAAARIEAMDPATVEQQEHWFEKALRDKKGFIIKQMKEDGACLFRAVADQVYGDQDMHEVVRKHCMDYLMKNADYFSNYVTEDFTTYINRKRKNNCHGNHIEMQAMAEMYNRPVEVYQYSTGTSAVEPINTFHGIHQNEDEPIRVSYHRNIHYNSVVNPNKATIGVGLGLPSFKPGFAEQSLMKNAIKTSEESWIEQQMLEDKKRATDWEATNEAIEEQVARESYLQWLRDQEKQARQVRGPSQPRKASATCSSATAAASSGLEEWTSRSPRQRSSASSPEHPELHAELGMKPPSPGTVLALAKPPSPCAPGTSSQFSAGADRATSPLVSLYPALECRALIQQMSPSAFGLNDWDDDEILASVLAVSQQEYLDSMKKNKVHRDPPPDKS
In short: as §1

Measured: log2 ratio of Biotin-Ahx-Ub-VS probe labelling

Chain of OTUB1 (Q96FW1 whole entry): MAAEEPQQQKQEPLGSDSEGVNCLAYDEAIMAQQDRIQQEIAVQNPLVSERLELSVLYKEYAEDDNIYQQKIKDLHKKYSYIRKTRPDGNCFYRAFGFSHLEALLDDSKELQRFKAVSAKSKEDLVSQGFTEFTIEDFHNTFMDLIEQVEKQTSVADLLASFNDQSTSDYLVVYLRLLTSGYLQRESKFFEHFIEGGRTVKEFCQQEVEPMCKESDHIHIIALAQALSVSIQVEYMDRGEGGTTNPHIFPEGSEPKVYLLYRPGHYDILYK
Chain of EIF3H (O15372 whole entry): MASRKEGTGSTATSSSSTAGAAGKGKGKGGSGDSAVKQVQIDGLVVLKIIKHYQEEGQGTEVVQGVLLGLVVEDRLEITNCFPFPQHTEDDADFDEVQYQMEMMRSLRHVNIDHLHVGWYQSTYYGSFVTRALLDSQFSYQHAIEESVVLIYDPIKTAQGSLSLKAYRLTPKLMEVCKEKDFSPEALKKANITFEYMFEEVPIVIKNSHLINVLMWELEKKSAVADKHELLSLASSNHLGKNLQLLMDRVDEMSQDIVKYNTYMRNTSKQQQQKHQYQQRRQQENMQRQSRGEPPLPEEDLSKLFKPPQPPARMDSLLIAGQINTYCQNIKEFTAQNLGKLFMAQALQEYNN
Chain of EIF3F (O00303 whole entry): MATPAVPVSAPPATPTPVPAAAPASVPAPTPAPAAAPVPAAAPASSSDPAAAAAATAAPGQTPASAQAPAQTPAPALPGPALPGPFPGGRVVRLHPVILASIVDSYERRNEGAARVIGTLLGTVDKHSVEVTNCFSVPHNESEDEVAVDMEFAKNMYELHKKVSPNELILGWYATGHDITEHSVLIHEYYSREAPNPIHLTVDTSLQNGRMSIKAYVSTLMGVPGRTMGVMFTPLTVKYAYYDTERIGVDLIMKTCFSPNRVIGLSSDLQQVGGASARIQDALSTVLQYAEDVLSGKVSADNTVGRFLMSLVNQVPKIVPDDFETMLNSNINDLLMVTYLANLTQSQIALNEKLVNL
Chain of ATXN3 (P54252 whole entry): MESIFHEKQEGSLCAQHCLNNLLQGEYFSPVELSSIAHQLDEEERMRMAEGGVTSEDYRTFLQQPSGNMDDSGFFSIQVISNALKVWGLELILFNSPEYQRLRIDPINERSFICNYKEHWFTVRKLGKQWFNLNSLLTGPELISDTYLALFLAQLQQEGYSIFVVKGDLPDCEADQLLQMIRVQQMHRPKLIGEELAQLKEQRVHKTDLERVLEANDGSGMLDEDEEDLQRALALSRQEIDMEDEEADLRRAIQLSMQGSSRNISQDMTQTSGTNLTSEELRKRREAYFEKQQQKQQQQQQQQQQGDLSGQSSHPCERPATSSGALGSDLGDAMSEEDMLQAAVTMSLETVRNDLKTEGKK

CCN(C(=O)CCl)C1CCS(=O)(=O)C1 (centres undefined)
inactive: ALG13 -0.231 | ATXN3 -0.159 | BAP1 -0.0461 | EIF3F -0.357 | EIF3H 0.227 | FAM105A 0.291 | OTUB1 -0.59 | OTUD4 -0.679 | OTUD5 -0.272
